Test results: PubChem BioAssay (NCI)
Values joined by “and” are separate entries in the source; they are usually repeats but may differ in a detail not shown here. Equal entries are not always repeated. This is part of a sample that, as a whole, favours compounds with a hit. Of some 83,000 tested, about 20% had one in any assay.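 For each line, cells grew in 96-well plates with the test compound present at a single concentration for 48 hours.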 Unmarked numbers belong to inactive results. Active and inactive are the calls of the source. Rule for the calls: active = growth percent below 10; inactive = the rest.

These compounds were tested on MDA-MB-468 breast (assay: NCI-60 one-dose screen, 48 h (100 = growth as untreated, 0 = no growth, -100 = all killed)). Conditions: 10 µM unless noted.

SMILES	growth
CCCCCCCCn1ccc2cc(NC(=O)CN3CCN(c4cc(C)nc(Cl)n4)CC3)ccc21	56.6%
CC(C)(O)Cn1cc(-c2ccc3nc(OC4CC4)ccc3c2)c2c(N)ncnc21	89.1% and 50.9%
COc1ccc(-c2nc(SCC(C)C)nc(N/N=C(/C)c3ccc(OC)c(OC)c3)c2C#N)cc1	91.5%
CC1=C(C(=O)/C=C/c2c[nH]c3ccccc23)C(c2ccccc2)NC(=S)N1 (stereo not given)	102%
CC(=O)c1c(O)c(C)c(O)c2c1OC1=CC(=O)/C(=C(/C)N)C(=O)C12C (stereo not given)	74.6%
COc1cc(C(=O)CCCl)ccc1O	94.7%
CNC(=S)N/N=C/CSC/C=N/NC(=S)NC	66.8%
CC(C)(O)c1cncc(-c2ccc3ncnc(N4CCc5cc(F)c(Cl)cc54)c3c2)c1	-36% (active)
CCc1cc2c(cc1Cl)nc1c(=O)[nH]c(=O)nc-1n2CCOCC(C)(C)C	44.3%
O=Nc1ccccc1N=O	91.7%
CCOC(=O)C1OC2(CCCC2)OC1C(=O)OCC (stereo not given)	100%
CC(C)(C)C(CCc1ccc(Cl)cc1)N1CCN(C2CCCCC2)CC1 (stereo not given)	58.3%
COc1cc(OC)cc(C2C3=C(COC3=O)Nc3cc(OC)ccc32)c1 (stereo not given)	-8.19% (active)
CC1Cc2c(Cl)ncnc2N(C)c2ccc(F)cc21 (stereo not given)	64.5%
CC(=O)Nc1cccc(NC(C)=O)n1	99.3%
CCCCOC(=O)c1cccc([N+](=O)[O-])c1	101%
O=C1NC(=O)/C(=C/c2c(-c3ccccc3)nc3sc(COc4ccccc4)nn23)S1	98.9%
Nc1ccc2cc(Br)c3ccccc3c2c1	4.15% (active)
CCCCCCn1c(-c2ccc(C(=O)O/N=C(\N)c3ccc4ccccc4c3)cc2)nc(-c2ccccc2)c1-c1ccccc1	78.8%
NC(=O)CSc1oc(-c2ccccc2)nc1S(=O)(=O)c1ccc(Br)cc1	73.9%

SMILES	growth
Cc1cc2c(c(C)c1Cl)C(=O)/C(=C/c1ccco1)O2	-2.58% (active)
CCOC(=O)/C=C1\S/C(=N\Nc2ccc([N+](=O)[O-])cc2[N+](=O)[O-])N(Cc2ccccc2)C1=O	84.2%
CCCCCCCNc1nc(C=O)ncc1-c1ccc(C(F)(F)F)cc1	103%
C#C[C@]1(O)CC[C@H]2[C@@H]3CC=C4c5sc(C6CCOCC6)nc5CC[C@]4(C)[C@H]3CC[C@@]21C	68.5%
Nc1c(C(=O)c2ccccc2)sc2nc(-c3cnccn3)cc(-c3cccs3)c12	111%
Cc1ccc2sc3c(c2c1)OC(N)=C(C#N)C3c1ccc(Cl)cc1 (stereo not given)	-18.7% (active)
CC(=O)c1c(-c2ccc(OC(F)(F)F)cc2)nc2ccccn12	94.7%
COc1ccc2nc(NC(=O)c3cc(-c4ccc(F)cc4)n4nc(-c5ccccc5)cc4n3)sc2c1	103%
CC(C)c1ccc(-n2c(=S)[nH]c3sc4c(c3c2=O)CCC(=O)C4)cc1	58.6%
COc1ccccc1/C=C/C(=O)c1ccccc1	21.4%
CCCOc1ccc2c(c1)CC[C@@H]1[C@@H]2CC[C@@]2(C)[C@H]1CC[C@]2(C)O	59.8%
COc1ccccc1/C=C\C(=O)c1ccccc1	82.7%
CCOC(=O)C1=C(CCl)NC(=O)NC1c1ccc2c(c1)OCO2 (stereo not given)	-1.1% (active)
CCCCOc1c(N)cccc1C(=O)OCCN(CC)CC	112%
Nc1ncnc2c1C(c1ccccc1)c1ccc3ccccc3c1O2 (stereo not given)	86.5%
O=C1c2cccnc2C(=O)c2c1c(C(=O)OCCCN1CCOCC1)c1ccccn21	4.71% (active)
Cc1occc1-c1nc2s/c(=C/c3ccc(-c4cc(C(F)(F)F)ccc4Cl)o3)c(=O)n2n1	108%
COc1cc(C2CC(c3cccc(Nc4ccncc4)c3)=NN2C(C)=O)cc(OC)c1OC (stereo not given)	86.6%
Oc1cccc2oc(=S)[nH]c12	105%
O=C1Nc2cc(-c3ccc(NC(=O)c4ccccc4)cc3)ccc2/C1=C/c1ccc[nH]1	2.14% (active)
